Drawing on PubChem BioAssay AID1532 (PCMD, 2009), this text covers inhibition for 81 molecules.

The campaign covered roughly 110,000 compounds. About 420 (0.38%) were called active. Cut-off read from the data, not from the text of the source: active = inhibition above about 30% (passing the limit was not always enough); inconclusive = no clear call, values can overlap the other calls. The entries come from a sample that favours actives as a whole.

For this test, the system named is RmlC (dTDP-4-dehydrorhamnose 3,5-epimerase) and RmlD (dTDP-4-dehydrorhamnose reductase), coupled enzyme assay. As to the kind of experiment: RmlC and RmlD coupled enzyme inhibitors, primary screen, biochemical, 384-well, compound mixtures, retest (AID 1532). To be noted: 384-well mixture HTS, at 5.5 µM, stronger effect = higher value.
Where [1] appears, read: measured here: mean retest inhibition.

Consider `Cc1ccc(-c2csc(NCCc3nc4cc(Cl)c(Cl)cc4n3CCOCCO)n2)cc1`, for which the inhibition was 7.32% (inactive). Regarding `C=CCNC(=O)c1csc(-c2ccccc2)n1`, the inhibition was 10.9% (inactive). As for `C=CCNc1nc(N)c(C(=C(C#N)C#N)c2ccccc2)s1`, the inhibition (above what the read-out allows, likely interference) was 654% (active). As to `CCOC(=O)CN1C(=O)N[C@@H](c2ccc(Br)cc2)C(C(C)=O)=C1C`, the inhibition was -1.77% (inactive).

With `COC(=O)c1c(C)cc(O)c(C)c1O`, the inhibition was 12% (inactive). As to `CC(C)(C)Oc1ccccc1Nc1nc(NCCO)nc(N2CCCC2)n1`, the inhibition was -10.1% (inactive).

As for `NC1=NC[C@@H](Cc2ccc(O)cc2)N1CC1CCCCC1`, the inhibition is 10.2% (inactive). For the molecule `C=CCOC(=O)C1=C[C@@H](c2ccccc2)C[C@@H](OCc2ccc(CO)cc2)O1`, the inhibition is 4.95% (inactive).

As for `CC[C@H](C)[C@@H](C(=O)N1CCNCC1)n1cc([C@@H](N)Cc2ccc(O)cc2)nn1`, the inhibition was -30% (inactive). In the case of `CC1(c2nnc(-c3ccncc3)o2)CC(c2cccnc2)=NO1` (stereo not drawn), the inhibition was -44.9% (inactive). Regarding `O=C1CCC(=O)N(O)CCCCCNC(=O)CCC(=O)N(O)CCCCCNC(=O)CCC(=O)N(O)CCCCCN1`, the inhibition was -1.74% (inactive). On the same count and under the same terms, for `O=C(CCS(=O)(=O)c1ccccc1)Nc1nc2c(s1)CCCC2` the value was -10.7% (inactive). On to `Fc1ccc2nc(N3CCCCC3)sc2c1`, for which the inhibition was -11.1% (inactive).

With `Fc1ccc2nc(Nc3nc4c(s3)CCCC4)sc2c1`, the inhibition is 35.3% (active). For the same molecule, the inhibition under setting [1] was found to be 127%. For `CCCCN1C(N)=NC[C@@H]1CC1CCCCC1`, the inhibition is 6.72% (inactive). In the case of `NC(=O)[C@H]1CC2(CC(c3cccc(NC(=O)[C@H]4CCC(=O)N4)c3)=NO2)CN1C(=O)c1ccccc1C(=O)c1ccccc1` (stereo partly drawn), the inhibition is 20.3% (inactive). For `Cc1cccc(NC(=S)NCc2ccc3[nH]c4c(c3c2)CCCC4)c1`, the inhibition was -2.9% (inactive).

In the case of `COc1ccc(SCCN2CCN(CC(C)C)CCC2=O)cc1`, the inhibition was 8.87% (inactive). In the case of `CCOC(=O)c1csc(NC(=O)c2ccc(S(=O)(=O)N3CCCC3)cc2)n1`, the inhibition is 96.7% (active). Besides, the inhibition under setting [1] was determined as 82.9%. For the molecule `CCOC(=O)CSc1nnc(NC(=O)c2cccc(S(=O)(=O)N3CCCC3)c2)s1`, the inhibition is 5.07% (inactive). Take `COc1ccc(C(=O)Nc2nc(-c3ccc(S(=O)(=O)N4CCOCC4)cc3)cs2)cc1`: the inhibition is -26.7% (inactive). For the molecule `Cc1nc(-c2ccc(Cl)cc2)sc1C1(C)CC(c2ccccc2F)=NO1` (stereo not drawn), the inhibition was 7.68% (inactive).

Turning to `COC(=O)C1=C[C@@H](C(=O)OC)[C@@H]2C3=C(C(=O)[C@]2(C)NC(=O)c2ccccc2)[C@H](C)n2c(=O)n(C)c(=O)n2[C@@H]3C1`, the inhibition was 2.28% (inactive). Consider `O=C(C1=C[C@H](c2ccc(C(F)(F)F)cc2)C[C@H](OCc2ccc(CO)cc2)O1)N1CCN(Cc2ccccc2)CC1`, for which the inhibition is 3.78% (inactive).

On to `CCN1C(=O)N[C@@H](c2ccccc2)C(C(=O)OC)=C1C`, for which the inhibition is -30% (inactive). Regarding `Cc1ccc(C)c(CSc2nc(-c3ccco3)nc3c2c(=O)n(C)c(=O)n3C)c1`, the inhibition was 4.13% (inactive). Regarding `C/C=C(/C)C(=O)Nc1cccc(C2=NOC3(C2)C[C@@H](C(N)=O)N(C(=O)C2(C)CC2)C3)c1` (stereo partly drawn), the inhibition was 4.45% (inactive). Still for that read-out and setting: for `NC(=O)C1=C[C@@H](c2csc3ccccc23)C[C@@H](OCc2ccc(CO)cc2)O1` the value was 19.8% (inactive). Turning to `CCCCCCCCCCCCN1[C@@H](CC(C)=O)c2cc(F)cc(F)c2S1(=O)=O`, the inhibition is -11.3% (inactive). As for `COc1ccccc1C1=CC(=O)CCC1`, the inhibition was 7.57% (inactive). Still for that read-out and setting: as for `CC1(C)C2CC[C@]3(C)C(CC=C4[C@@H]5C[C@@](C)(CO)CC[C@]5(C(=O)O)CC[C@]43C)[C@@]2(C)CC[C@@H]1O` (stereo partly drawn), the figure is 9.9% (inactive); as for `CC1(C)C=C2[C@H]3CC[C@@H]4[C@@]5(C)CCC(=O)C(C)(C)[C@@H]5CC[C@@]4(C)[C@]3(C)CC[C@@]2(C(=O)O)CC1`, 9.38% (inactive); as for `COc1ccc(COCCN2CCN(S(=O)(=O)c3ccccc3)CCC2=O)cc1`, 2.31% (inactive). Turning to `CCO[C@@H]1OC(C(N)=O)=C[C@H](c2ccc(Br)cc2)[C@H]1CCCO`, the inhibition is 3.81% (inactive). Regarding `CN(C(=O)c1ccccn1)c1nnc(-c2ccccn2)s1`, the inhibition is 73.7% (active). In addition, under setting [1], the inhibition was found to be 110%.

Take `CCCCN1C(N)=NC[C@@H]1Cc1ccccc1`: the inhibition was -9.09% (inactive). For `CC(=O)N[C@H]1[C@H]([C@H](O)[C@H](O)CO)OC(C(=O)O)=C[C@@H]1O`, the inhibition is 1.59% (inactive). On to `COC(=O)Cc1cc(=O)oc2c(C)c(O)ccc12`, for which the inhibition was 115% (active). Besides, under setting [1], the inhibition worked out at 108%. `CC(C)(C)n1nc(Cc2cccc3ccccc23)c(C#N)c1N`: the inhibition is -12.7% (inactive). On to `Cc1nc(-c2ccccc2)sc1C1(C)CC(c2cccnc2)=NO1` (stereo not drawn), for which the inhibition was 1.85% (inactive).

Take `O=C1N[C@@H](Cc2ccccc2)C(=O)N2[C@@H]3N(S(=O)(=O)c4ccc(F)cc4)c4ccccc4[C@]3(Br)C[C@@H]12`: the inhibition was -18.2% (inactive). With `O=C(NCc1cc(C(F)(F)F)cc(C(F)(F)F)c1)C1CC(c2cccc(F)c2)=NO1` (stereo not drawn), the inhibition was 2.58% (inactive). For the molecule `COC(=O)c1ccc(C(NC(=O)OCc2ccccc2)/C(F)=C/[C@@H](C)C(=O)O)cc1` (stereo partly drawn), the inhibition is 3.33% (inactive). Turning to `Cc1cn(C)c(=O)n(C)c1=O`, the inhibition was -2.57% (inactive). Turning to `COC(=O)CCCC1=CC2=CC(=O)C(C)(OC(=O)c3cccs3)C(=O)C2=CN1c1cccc(C#N)c1` (stereo not drawn), the inhibition is -9.55% (inactive). For the molecule `CCCC[C@@H]1CN=C(N)N1CCc1cccc(F)c1`, the inhibition is 4.76% (inactive). With `Cc1cccc(NC(=O)c2sc3nc4c(c(-c5ccco5)c3c2N)CCC4)c1`, the inhibition was 20.3% (inactive). For `COP1(=O)C[C@@H](O)[C@@H](O)[C@@H](COCc2ccccc2)O1` (stereo partly drawn), the inhibition is 11.1% (inactive). Consider `COc1ccc(C(CC(=O)N2CCN(c3ccccc3)CC2)c2c(O)cc(OC)cc2OC)cc1` (stereo not drawn), for which the inhibition is 0.73% (inactive). Same read-out and setting: as for `C#CCOCCOCCOCCNc1nc(N2CCN(C(=O)[C@H](C(C)C)n3cc(CCO)nn3)CC2)nc(N2CCN(C(=O)[C@H](C(C)C)n3cc(CCO)nn3)CC2)n1`, the figure is -12.1% (inactive); as for `C#CCOCCOCCOCCNc1nc(N2CCN(C(=O)[C@H](Cc3ccc(O)cc3)n3cc(C(N)CC(C)C)nn3)CC2)nc(N2CCN(C(=O)[C@H](CCC(=O)O)n3cc(C(N)[C@H](C)CC)nn3)CC2)n1` (stereo partly drawn), 7.73% (inactive); as for `COC(C[C@@H]1O[C@@H]1C(=O)[C@@H](C)OCc1ccccc1)OC`, 13.7% (inactive). Turning to `CC(C)=CCC/C(C)=C/C(=O)O`, the inhibition is 2.81% (inactive). For the molecule `O=C1CC2(CCCC2)Oc2ccc(Cl)cc21`, the inhibition was 2.74% (inactive). With `COc1cc(OC)c2ccc(=O)oc2c1C(CCN1CCN(c2ccccc2)CC1)c1ccc2c(c1)OCO2` (stereo not drawn), the inhibition was -3.48% (inactive). Consider `C#CCOCCOCCOCCNc1nc(N2CCN(C(=O)[C@H](CCC(=O)O)n3cc(C(N)CO)nn3)CC2)nc(N2CCN(C(=O)[C@H](CCCCN)n3cc(C(N)CC(C)C)nn3)CC2)n1` (stereo partly drawn), for which the inhibition was 12.9% (inactive). On to `c1ccc(-c2cn3cccnc3n2)cc1`, for which the inhibition is 70% (active). The inhibition under setting [1] is 81.6%. With `CC1(C)S[C@@H]2[C@H](NC(=O)COc3ccccc3)C(=O)N2C1C(=O)OCc1ccccc1` (stereo partly drawn), the inhibition was 5.36% (inactive).

Take `C#CCCOC(=O)N1C2=NC(C(=O)OC)=C(C(=O)OC)[C@@H]3N(C)c4ccc(OC)cc4[C@]23C[C@H]1C(=O)OC`: the inhibition is -9.08% (inactive). Still for that read-out and setting: for `CCO[C@@H]1OC(C(=O)N2CCOCC2)=C[C@H](C)[C@H]1CCCO` the value was -9.82% (inactive). As for `C#CCOCCOCCOCCNc1nc(N2CCN(C(=O)[C@H](CCC(=O)O)n3cc(C(N)CO)nn3)CC2)nc(N2CCN(C(=O)[C@H](Cc3ccc(O)cc3)n3cc(C(N)[C@H](C)CC)nn3)CC2)n1` (stereo partly drawn), the inhibition was 7.3% (inactive). Consider `CC(=O)Nc1ccc(-c2cn3cccnc3n2)cc1`, for which the inhibition was 102% (active). For the same molecule, the inhibition under setting [1] is 156%.

For `COC(C[C@H](O)CC(=O)[C@@H](C)OCc1ccccc1)OC`, the inhibition is 5.9% (inactive). Regarding `CCCC(=O)Nc1cccc(-c2cn3ccsc3n2)c1`, the inhibition was 3.46% (inactive). Consider `CCN1C(=O)N[C@@H](CCc2ccccc2)C(C(=O)OC)=C1C`, for which the inhibition was 4.12% (inactive).

As for `NC(=O)C1=C[C@H](c2csc3ccccc23)C[C@H](OCc2ccc(CO)cc2)O1`, the inhibition was -63% (inactive). The same measure, in the same setting: for `COC(C/C=C/C(=O)[C@@H](C)OCc1ccccc1)OC` the value was 9.13% (inactive). Take `CCOC(=O)/C=C/CN(C(=O)OC(C)(C)C)S(=O)(=O)N1CC=CC1`: the inhibition was -3.8% (inactive). Still for that read-out and setting: for `COc1ccc2c(c1)CCNC2Cc1ccc(OC)c(O)c1` (stereo not drawn) the value was -40.5% (inactive); for `COc1ccc(CNC(=O)C2(CC3CC(c4ccccc4)=NO3)CCN(C(=O)c3cccc(O)c3)CC2)cc1` (stereo not drawn), -4.7% (inactive); for `CC(C)CC(CO)N1CCN(C(=O)c2ccc(Cl)cc2Cl)CCC1=O` (stereo not drawn), -11.9% (inactive).

Turning to `COc1ccc(-c2csc(N3CCN(Cc4ccc5c(c4)OCO5)CC3)n2)cc1`, the inhibition was 25.8% (inactive).

`Cc1nc(C(=O)Nc2ccc(Cl)cc2)sc1C1(C)CC(c2ccccc2)=NO1` (stereo not drawn): the inhibition was 7.11% (inactive).

Regarding `C[C@@H](C(=O)N1CCNCC1)n1cc(CCC(=O)O)nn1`, the inhibition is -10.6% (inactive). `O=C1NC[C@@H](Cc2ccc(O)cc2)N(CCc2cccc(F)c2)C1=O`: the inhibition was 6.42% (inactive). Take `O=c1[nH]snc1-c1c(Cl)cccc1Cl`: the inhibition was -15.8% (inactive). Turning to `CC(Sc1nc2c([nH]c3ccccc32)c(=O)n1C)c1ccccc1` (stereo not drawn), the inhibition is -7.85% (inactive).

As for `O=c1oc2cc(O)ccc2cc1-c1ccc(F)cc1`, the inhibition was 136% (active). Further, under setting [1], the inhibition amounted to 118%.

On to `CCOC(=O)C[C@H]1c2ccc(C(F)(F)F)cc2S(=O)(=O)N1c1ccccc1`, for which the inhibition is -16.1% (inactive).

As for `O=C(NCC1CC1)c1onc(CSc2ccccc2)c1C(=O)NCC1CC1`, the inhibition was -3.31% (inactive). `c1ccc(-c2cn3c(n2)CCc2ccc4cccnc4c2-3)cc1`: the inhibition is -52.8% (inactive).
